Results from PubChem BioAssay (NCI).
The panel holds about 83,000 compounds, 20% with a hit somewhere; the sample as a whole holds those more often.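 Activity criterion: percent growth below 10, measured after cells in 96-well plates were exposed to a single compound concentration for 48 hours.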 The source made the active and inactive calls.

How the values were obtained:
Experiment in all cases: NCI-60 one-dose screen, 48 h (100 = growth as untreated, 0 = no growth, -100 = all killed)
[1] = test system: NCI-H226 lung; details: 10 µM unless noted
[2] = test system: NCI-H322M lung; details: 10 µM unless noted
[3] = test system: HOP-62 NSCLC; details: 10 µM unless noted
[4] = test system: NCI-H460 lung; details: 10 µM unless noted
[5] = test system: HOP-92 NSCLC; details: 10 µM unless noted
[6] = test system: NCI-H522 lung; details: 10 µM unless noted
[7] = test system: 786-0 renal; details: 10 µM unless noted
[8] = test system: COLO 205 colon; details: 10 µM unless noted
[9] = test system: DU-145 prostate; details: 10 µM unless noted
[10] = test system: K-562 leukemia; details: 10 µM unless noted
[11] = test system: MALME-3M melanoma; details: 10 µM unless noted
[12] = test system: MDA-MB-231 breast; details: 10 µM unless noted
[13] = test system: RXF 393 renal; details: 10 µM unless noted
[14] = test system: SF-268 CNS; details: 10 µM unless noted
[15] = test system: SF-295 CNS; details: 10 µM unless noted
[16] = test system: SF-539 CNS; details: 10 µM unless noted
[17] = test system: UACC-257 melanoma; details: 10 µM
[18] = test system: M14 melanoma; details: 10 µM unless noted
[19] = test system: A549/ATCC NSCLC; details: 10 µM unless noted

Measured: growth

CN1CCN(c2nc(-c3cnc4ccccc4n3)cc3ccccc23)CC1
inactive: [1] 99.9% | [2] 96.7% | [3] 95.9% | [4] 41.3% | [5] 17.3% | [6] 86.9% | [7] 56.4% | [9] 77.1% | [11] 69% | [12] 71.4% | [13] 23.9% | [14] 71.1% | [15] 89.9% | [16] 80.1% | [17] 91%
active: [8] -65.2% | [10] -52.1% | [18] -80%

NC(=O)C(=Cc1ccc(Cl)cc1)C(N)=O
inactive: [1] 65.3% | [2] 79.6% | [3] 95.9% | [4] 89% | [5] 34.8% | [6] 46.5% | [7] 70.7% | [8] 81.3% | [9] 39.7% | [10] 31.8% | [11] 82% | [12] 80.3% | [13] 62.9% | [14] 84.8% | [15] 71.9% | [16] 55.6% | [17] 68.3% | [18] 70.3%

Cn1cc(-c2nn3cc(-c4ccncc4)nc3s2)c2cc(Cl)ccc21
inactive: [1] 86.1% | [2] 78.3% | [3] 67.4% | [4] 51.5% | [6] 46% | [19] 64% | [7] 89.1% | [8] 31.9% | [9] 74.3% | [11] 48.2% | [12] 73.5% | [13] 75.9% | [14] 67.9% | [15] 35.1% | [16] 82.1% | [17] 89.1% | [18] 52.5%
active: [5] 0.128% | [10] -1.66%

COc1ccccc1N1CCN(C2=NN=C(c3cccc(Cl)c3)c3ccccc3C2)CC1
inactive: [1] 57.5% | [2] 37% | [3] 34.3% | [5] 46.8% | [19] 17.2% | [7] 27% | [11] 44.9% | [14] 22.6% | [15] 19.3% | [17] 56.3%
active: [4] 1.95% | [6] -27.1% | [8] -38.7% | [9] 2.18% | [10] 3.9% | [12] -3.39% | [16] -11.6% | [18] 6.83%

C/C(=N\NC(=O)CSc1nc2sc3c(c2c(=O)n1-c1ccccc1)CCC(C)C3)c1ccc(Cl)cc1 (configuration not stated)
inactive: [2] 51.3% | [3] 34.5% | [6] 22.2% | [19] 42.5% | [8] 26.5% | [9] 22.8% | [10] 16.5% | [11] 29.1% | [12] 39.8% | [14] 23.8% | [15] 40.9% | [16] 18.5% | [17] 75%
active: [1] -1.29% | [4] 4.18% | [5] -1.5% | [7] 7.93% | [13] -23.3% | [18] -34%

CN1CCN(Cc2ccc(NC(=O)c3cncc(C#Cc4cnc5ccc(NC6CCOCC6)nn45)c3)cc2C(F)(F)F)CC1
active: [1] -53.1% | [2] -20% | [3] -0.603% | [4] -81.4% | [5] -29.2% | [6] -68.5% | [19] -14.2% | [7] -88.3% | [8] -90.6% | [9] -95.2% | [10] -12.8% | [11] -86.5% | [12] -71.9% | [13] -93.8% | [14] -47.5% | [15] -85.2% | [16] -92.1% | [17] -13.9% | [18] -97.2%

CN1CCN(c2nc(-c3csc(-c4ccncc4)n3)cc3ccccc23)CC1
inactive: [1] 98.1% | [2] 82.1% | [3] 85% | [4] 78.2% | [5] 15.3% | [6] 55.7% | [19] 71.1% | [7] 65.7% | [8] 39.6% | [9] 65.3% | [10] 11% | [11] 30.7% | [12] 63% | [14] 72.8% | [15] 45.8% | [16] 52.6%
active: [13] -26.5% | [17] -1.71% | [18] -18.5%

CCCCCCNC(=O)Oc1ccc(/C(=C(/C)c2ccc(Cl)cc2)c2ccc(OCCN3CCCC3)cc2)cc1
active: [4] -57% | [7] -28.8% | [8] -36.4% | [10] 6.52% | [11] -70.8% | [13] 9.25% | [15] -32.7% | [16] -24.4% | [17] -16.5% | [18] -54.3%
inactive: [1] 83.1% | [2] 69.2% | [3] 65% | [5] 26% | [6] 65.3% | [19] 53.4% | [9] 69.2% | [12] 30.6% | [14] 61.9%

COc1ccc(CN2C(=O)/C(=C/c3nc(CO)cs3)SC2=S)cc1
inactive: [1] 101% | [2] 97.5% | [3] 104% | [4] 100% | [5] 63.4% | [6] 35.6% | [19] 95.7% | [7] 51.2% | [8] 118% | [9] 96.5% | [10] 52.6% | [11] 93.2% | [12] 79.5% | [13] 95.3% | [14] 98.8% | [15] 106% | [16] 70.1% | [17] 93.6% | [18] 86.4%

Oc1ccc(CSc2nnc(-c3ccc(Br)cc3)n2-c2ccccc2)c2cccnc12
active: [4] 7.57% | [15] 6.74%
inactive: [1] 44.7% | [2] 52.4% | [3] 16.1% | [5] 31.9% | [6] 28.5% | [19] 26.3% | [7] 43.2% | [8] 99.6% | [9] 39.2% | [10] 15.8% | [11] 52% | [12] 59.2% | [13] 71.5% | [14] 32.7% | [16] 16.8% | [17] 25.2% | [18] 30.1%

CC1(C)CC[C@]2(C(=O)N3CCCNCC3)CC[C@]3(C)C(=CC[C@@H]4[C@@]5(C)CCC(=O)C(C)(C)[C@@H]5CC[C@]43C)[C@H]2C1
inactive: [1] 103% | [2] 101% | [3] 109% | [4] 106% | [5] 96.6% | [6] 98.6% | [19] 106% | [7] 99.5% | [8] 115% | [9] 108% | [10] 96.8% | [11] 110% | [12] 106% | [14] 102% | [15] 104% | [16] 97.2% | [17] 105% | [18] 110%

CCCCSc1nnc(-c2ccc(-c3ccc(Cl)cc3)nc2C)o1
inactive: [1] 95.9% | [2] 103% | [3] 108% | [4] 101% | [5] 93.4% | [6] 98% | [19] 102% | [7] 96.9% | [8] 101% | [9] 98.2% | [10] 90.1% | [11] 102% | [12] 104% | [13] 110% | [14] 103% | [15] 96.8% | [16] 98.1% | [17] 106% | [18] 104%

Cn1c(SC(C(=O)Nc2ccc(F)cc2)c2ccccc2)nc2ccccc2c1=O (configuration not stated)
inactive: [1] 102% | [2] 111% | [3] 99.6% | [4] 112% | [5] 86.9% | [6] 93.1% | [19] 99.1% | [7] 102% | [8] 119% | [9] 112% | [10] 103% | [11] 88% | [12] 99.4% | [13] 117% | [14] 106% | [15] 98.2% | [16] 96.1% | [17] 95.6%
